Source: ChEMBL document CHEMBL3988442, “University of Dundee, Small-Polar-MMV Screening Library” (2021)
About 13,000 (27%) of roughly 48,000 compounds showed an effect of 50% or more. The list shows a part of the results.

The compounds below were run on Wolbachia pipientis (assay: Anti-Wolbachia Cell-Based Screen). Conditions: 5 µM.
Assay type: functional
Set-up: scale not given: in the data most compounds retested in dose-response had high values

Row | Compound | Percent Effect
1 | COC(=O)N1CCC2(CC1)CC(c1ccccc1)CN(C)C2 (configuration not stated) | -13.78%
2 | CCCn1nc(C(=O)N2CCCC2c2noc(C)n2)ccc1=O (configuration not stated) | -9.694%
3 | CN1CCN(CCC(F)(F)C(F)F)CC12CCNC(=O)CC2 (configuration not stated) | 7.69%
4 | O=C1NCC2(CCCN(c3ncnc4c3CCC4)CC2)O1 (configuration not stated) | 82.73%
5 | Cc1ccc(-c2nnc([C@H]3CCN(C4CCC4)C3)o2)cc1 | 10.26%
6 | Cc1nc(C2CCCN2Cc2ncc(C(C)C)o2)no1 (configuration not stated) | 8.273%
7 | Cc1cnn(CCCNC(=O)NC2CCN(CC(F)(F)F)C2=O)c1 (configuration not stated) | -8.389%
8 | O=C1OCCN1Cc1cccc(F)c1C(F)(F)F | -13.53%
9 | O=C(c1cc(C2CCCCN2CCO)n[nH]1)N1CCOCC1.O=CO (configuration not stated) | 127.4%
10 | Cc1cc(C(=O)N2CCCC(N3CCCCCC3)C2)nn1C(C)(C)C (configuration not stated) | -14.1%
11 | Cc1cccc(NCc2ncc(C(C)(C)C)o2)c1 | -14.59%
12 | Cc1nc(C)n(CC2CCCN(CCc3ccccc3)C2)n1 (configuration not stated) | 91.53%
13 | O=C1N[C@@H]2CCN(C(=O)N3CCOCC3)[C@@H]2C(=O)N1Cc1ccccc1 | 7.346%
14 | Cc1nccn1Cc1cccc(CNC(=O)c2ccn(C)c(=O)c2)c1 | 4.832%
15 | O=C(C1SCCc2sccc21)N1CCN(CC(F)F)CC1 (configuration not stated) | 2.68%
16 | CN(Cc1ccc2c(c1)OCCO2)C(=O)NCCc1cnn(C)c1 | 10.28%
17 | OC1CCCN(Cc2cn(CC3CCN(C4CCSCC4)CC3)nn2)C1 (configuration not stated) | -15.38%
18 | CN(Cc1cscn1)C1CCCN(c2cccnn2)C1 (configuration not stated) | 95.91%
19 | CC(=O)N[C@@H]1Cc2ccccc2[C@H]1Nc1ccncn1 | 4.323%
20 | Cc1nc(-c2cccc(C#N)c2)nn1CC1(O)CCCCC1 | -14.51%
21 | CCn1c(C)nnc1SCCNc1nc(C)nc2ncccc12 | -6.645%
22 | O=C(CC1CCN(c2cccnn2)CC1)NC1CCOCC1 | 83.52%

Row | Compound | Percent Effect
23 | COC(CNC(=O)c1ccc(NC(C)=O)cc1)c1cccc(Cl)c1 (configuration not stated) | -77.03%
24 | C[C@H](c1ccc(F)cc1)n1c(C2CCN(C)CC2)n[nH]c1=O | -149.6%
25 | CC(C)N(C)C(=O)C1=NOC2(CCN(C(=O)c3ccnnc3)C2)C1 (configuration not stated) | 97.08%
26 | O=C(Cc1ccccc1F)NCCN1CCOCC1 | 3.995%
27 | O=C(c1cccnc1O)N1CCC(COc2ccccc2)CC1 | -5.095%
28 | CC(C)N1CCO[C@@H]2CN(S(=O)(=O)c3cccs3)CC[C@@H]2C1.O=C(O)C(F)(F)F | 96.63%
29 | COc1ccccc1C(=O)N1CCN(C(=O)CCCc2cn[nH]c2)CC1 | 9.231%
30 | Cc1nn(C)c(Cl)c1C1CCCN1Cc1nc(-c2ccco2)no1 (configuration not stated) | 77.16%
31 | CS(=O)(=O)c1ccc(-c2nc(C(=O)N3CCCC3)n3ccccc23)cc1 | 91.51%
32 | NC(=O)c1ccc(C(=O)N(Cc2ccc(O)cc2)CC2CC2)cc1 | -2.707%
33 | CN1CCOC(C(=O)N(C)c2ccc3c(c2)CCO3)C1 (configuration not stated) | -1.104%
34 | Cc1cnn(CC2CCCN2C(=O)c2ccc3nnc(C)n3c2)c1 (configuration not stated) | -11.91%
35 | CCS(=O)(=O)N(C)C(=O)c1cc(C)n(-c2cccc(OC)c2)c1C | -13.82%
36 | Cc1nc(C)n(C2CCCN(C(=O)c3cc(C(N)=O)cs3)C2)n1 (configuration not stated) | 0.8263%
37 | O=C(c1cc(F)ccc1F)C1CCN(C(=O)c2cnccn2)CC1 | 120.4%
38 | Cn1cc(Br)cc1C(=O)NCC(C)(O)c1ccsc1 (configuration not stated) | -10.72%
39 | Cc1cccc(C(=O)N2CC[C@@H]3[C@H]2CCC(=O)N3c2ccccc2)n1.O=C(O)C(F)(F)F | -24.35%
40 | Cc1ccc(S(=O)(=O)NCCNC(=O)c2ccoc2)cc1F | -0.905%
41 | OCCOc1ccc(NCc2cccnc2)cn1 | 7.993%
42 | CN1CCCN(C(=O)c2nc3c(o2)CN(S(C)(=O)=O)C3)CC1 | 89.92%
43 | O=S(=O)(NCCc1nc(-c2cccnc2)n[nH]1)NCc1ccccc1 | -41.46%
44 | Cc1nn(C)cc1CN(Cc1ccccn1)Cc1ccccc1Cl | 76.4%

Row | Compound | Percent Effect
45 | Cc1cnc(C(C)(C)NC(=O)NCc2ccon2)s1 | -28.31%
46 | CCC(=O)c1ccc(OCC(=O)N2CCNCC2C(=O)NC2CC2)cc1 (configuration not stated) | -8.081%
47 | CC(C)CC(C(=O)N(C)Cc1ncnn1C)N1CCCCC1=O (configuration not stated) | 7.289%
48 | CSCC(=O)N1CCOC(c2nc(C(C)C)n[nH]2)C1 (configuration not stated) | 117.1%
49 | CC(=O)Nc1ccc2nc(-c3nccn3C[C@@H]3CCCO3)ccc2c1 | -0.02427%
50 | Cn1nccc1C1CCN(Cc2csc(-c3ncccn3)n2)CC1 | 5.984%
51 | CN(CCc1ccccn1)S(=O)(=O)N1CCCC1c1ccco1 (configuration not stated) | 10.93%
52 | COc1cccc(C(O)CN2CCN(C(=O)CCC(C)C)CC2)c1 (configuration not stated) | -9.64%
53 | Cn1cccc(NC(=O)COc2ccc(Br)cc2)c1=O | -13.39%
54 | CN1CCN(C(=O)c2cc[nH]c(=O)c2)Cc2ccccc21 | 113.6%
55 | Cc1nn2c(N3CCC(C#N)CC3)cc(-c3ccccc3)nc2c1C | -8.665%
56 | Cc1[nH]c(-c2ccccc2)nc1C(=O)N1CCC(O)(CO)CC1 | -2.686%
57 | COCc1c(Cl)cccc1NC(=O)NCc1cccc(N(C)C)n1 | 23.29%
58 | CSCC(C)(O)CNC(=O)c1cc(F)ccc1Br (configuration not stated) | -2.784%
59 | CSCCC1c2nc[nH]c2CCN1Cc1ccccc1C(F)(F)F (configuration not stated) | -7.167%
60 | Cc1nc(COC(=O)c2cccnc2C)no1 | 111.5%
61 | Cc1noc(C)c1-c1cccc(C2CCN(CC(=O)N(C)C)CC2)n1 | 159.5%
62 | O=C1CCCN1C1CCCN(CCOc2ccc(F)cc2)C1 (configuration not stated) | -5.922%
63 | CN(C)[C@H]1CCCCN(C(=O)CCc2csc(N)n2)C1 | -1.322%
64 | CCc1nccn1CCCNc1nccc(-c2c(C)nn(C)c2C)n1 | 0.4363%
65 | CC(=O)c1cc2ncc(C(=O)NC3CCCC3)cc2[nH]1 | 115.8%
66 | CO[C@H]1C(=O)N(C)C2(CCNCC2)[C@@H]1C(=O)Nc1ccccc1 | 91.16%

Row | Compound | Percent Effect
67 | CCOC(=O)CC(C)Nc1nc(C2CCCC2)nc2c1cnn2C (configuration not stated) | -2.112%
68 | COCc1noc(-c2ccc(N(C)Cc3ncccc3C)nc2)n1 | 79.04%
69 | NCC1Cc2cc(Oc3cc(F)c(CN4CCCC4)c(F)c3)ccc2O1 (configuration not stated) | -5.798%
70 | Cn1nnc2cc(C(=O)N3CCC(Nc4cccnn4)CC3)ccc21 | 108.7%
71 | COCC(=O)N1CC2(CCN(c3ccccc3)C2)C1 | 10.91%
72 | CN(C)C(CNC(=O)c1nc(N2CCCC2)ncc1Cl)c1ccco1 (configuration not stated) | 2.501%
73 | CC(C)(N)C(=O)N1CCCC1c1cncc(Oc2ccc(F)cc2)n1 (configuration not stated) | 9.255%
74 | CN(C)C(=O)c1cccc(Nc2cnn(C)c2)c1 | -3.903%
75 | Cc1cc(CN(C)CCC(O)c2ccccc2)no1 (configuration not stated) | 107.6%
76 | Cc1nn(C)c(N2CCOCC2)c1CNCc1ccc(CO)c(F)c1 | 138%
77 | Cc1ccc(C(=O)N2CCC(=O)N(CC3CC3)C(C(C)C)C2)c(=O)[nH]1 (configuration not stated) | 0.658%
78 | CCOc1ccc(Cl)c(C(=O)NC(C(N)=O)c2ccccc2)n1 (configuration not stated) | -8.916%
79 | CSc1nnc(CNC(=O)Nc2ccccc2F)n1C | 133%
80 | O=C(O)C(F)(F)F.O=C(c1ccnnc1)N1C[C@@H]2C[C@@H](c3nc(C4CC4)cs3)O[C@@H]2C1 | 114.8%
81 | Cc1csc(C(Cc2ccsc2)NC(=O)Cn2cccnc2=O)n1 (configuration not stated) | 109.1%
82 | O=C(CN1CCCC1Cn1cncn1)NCCc1c(F)cccc1F (configuration not stated) | -7.499%
83 | CN1Cc2cc(F)ccc2N(CC(C)(C)O)CCC1=O | 116.8%
84 | CN(C)[C@@H]1CCN(S(=O)(=O)c2cn(C)cn2)[C@H]1Cc1cccnc1.O=C(O)C(F)(F)F.O=C(O)C(F)(F)F.O=C(O)C(F)(F)F | 0.7375%
85 | O=C(NCCCO)Nc1cccc(C[S+]([O-])c2ccccc2)c1 (configuration not stated) | 2.569%
86 | CCOc1cc(C(=O)N2CCCC(c3nc(C)c(C)s3)C2)ccn1 (configuration not stated) | 118.9%
87 | CCc1cc(N(C)Cc2noc(C(C)C)n2)nc(N2CCOCC2)n1 | -7.429%
88 | COc1ccccc1N1CCN(C(=O)CCn2ccc(C)n2)CC1 | 112.7%

Row | Compound | Percent Effect
89 | OCC1CCCCN1CCn1ccnc1-c1ccc2c(c1)OCCO2 (configuration not stated) | 3.348%
90 | CCN1CCc2[nH]cnc2C12CCN(C(=O)CCCn1cncn1)CC2 | 0.07379%
91 | CCS(=O)(=O)N1CCOC2(COCCN(c3nccs3)C2)C1 (configuration not stated) | 11.05%
92 | Cn1ccnc1CN1CCN(Cc2ccccc2C#N)CC1 | 1.879%
93 | Cc1cnn(C2CCCN(C(=O)CCCNc3ncccn3)C2)c1 (configuration not stated) | 0.4653%
94 | COCC1CC2(CCN(Cc3ccoc3)CC2)CN1Cc1ccccn1 (configuration not stated) | 97.98%
95 | CC(C)(Oc1ccc(F)cc1)C(=O)NCc1ccco1 | -9.094%
96 | O=C(NCCc1csc(N2CCCC2)n1)N(C1CCCC1)C1CC1 | -4.119%
97 | CC(C)(CNC(=O)NCCOc1cccc(F)c1)C(N)=O | -10.47%
98 | Cc1cccnc1CC(C)N(C)C(=O)c1ccoc1C (configuration not stated) | -11.81%
99 | CN(C)S(=O)(=O)c1ccc(CN2CCCC2c2ccccc2)o1 (configuration not stated) | 8.974%
100 | CC(C)[C@H]1COC(=O)N1Cc1nnc(-c2ccccc2)o1 | -6.799%
101 | Cn1ccnc1CN1CCC2(CC1)CN(Cc1cccnc1)C(=O)CO2.O=C(O)C(F)(F)F.O=C(O)C(F)(F)F | -2.822%
102 | Cc1ccc(N2Cc3cnn(Cc4ccc(F)cc4)c3C2)nn1 | 30.55%
103 | C[C@@H]1CN(C(=O)c2cn(CCN3CCCCC3)nn2)C[C@H](C)O1 | -14.27%
104 | COc1cccc(CC2CCCN2CCCC#N)c1 (configuration not stated) | 4.783%
105 | O=C(CCc1cc2n(n1)CCN(Cc1ncc[nH]1)C2)N1CCCC1 | 6.822%
106 | CN1[C@@H](C(=O)NCC2CC2)C[C@H]2CN(Cc3cccc(C#N)c3)C[C@H]21.O=C(O)C(F)(F)F.O=C(O)C(F)(F)F | 99.16%
107 | Cc1cccc(CN(Cc2ccccc2)Cc2nccs2)n1 | -3.089%
